Values joined by “and” are separate entries in the source; they are usually repeats but may differ in a detail not shown here. Identical values can stand only once. Records with an inconclusive call do not appear. Active and inactive are the calls of the source. Calls come from the whole dose curve; as a rule, active = well fitted curve in the direction sought with a large enough effect in the repeat runs; inconclusive = weak or mixed curves; inactive = no such curve, though single readings can be large; an effect the other way counts as inactive or inconclusive.
% is set by controls: 0 for no effect and ±100 for the full control effect; potency is the fitted concentration of half-maximal effect.
Note: nearly all actives have a fitted effect of over 55% in size.

Sequence of Cytochrome P450 2D6 (Homo sapiens) (P10635 whole entry, looked up): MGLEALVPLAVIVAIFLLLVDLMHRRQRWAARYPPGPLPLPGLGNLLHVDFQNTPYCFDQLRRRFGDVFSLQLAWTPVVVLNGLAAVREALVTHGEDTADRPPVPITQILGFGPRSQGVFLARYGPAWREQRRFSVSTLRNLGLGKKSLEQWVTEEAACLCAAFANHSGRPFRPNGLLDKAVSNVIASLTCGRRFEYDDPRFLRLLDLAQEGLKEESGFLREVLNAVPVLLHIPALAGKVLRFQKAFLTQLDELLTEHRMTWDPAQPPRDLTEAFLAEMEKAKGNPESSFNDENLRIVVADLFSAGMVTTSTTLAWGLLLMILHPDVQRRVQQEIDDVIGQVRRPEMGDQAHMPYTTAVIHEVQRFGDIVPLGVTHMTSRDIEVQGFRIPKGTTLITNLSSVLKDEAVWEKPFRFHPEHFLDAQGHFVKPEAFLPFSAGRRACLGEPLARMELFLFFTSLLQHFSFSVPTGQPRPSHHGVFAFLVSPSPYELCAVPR

The target of one experiment is Cytochrome P450 2D6 (Homo sapiens) (UniProt P10635). As to the kind of experiment: Cytochrome P450 family 2 subfamily D member 6 (CYP2D6) small molecule antagonists: luciferase biochemical (cell-free) qHTS assay (AID 1645840). To be noted: P450-Glo CYP2D6 enzyme, luciferin luminescence, 1 h; series mostly up to 57.4 µM; activity change, negative = inhibition: at the top concentration. A digest of the protocol:
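P450-Glo CYP2D6 system: proluciferin substrate converted by enzyme to luciferin, read by luminescence proportional to activity. Enzyme-substrate mix with compound 10 min at room temperature, then NADPH regeneration 1 h before detection reagent.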
As for `CN1CCN(C2=Nc3ccccc3Sc3ccc(Cl)cc32)CC1`, the Potency was 15.5 µM (active).

`CN1CCN(C2=Nc3cc(F)ccc3Cc3ccccc32)CC1`: the Potency is 5.49 µM (active).

Take `CCN1CCN(C(=O)N[C@@H](C(=O)N[C@@H]2C(=O)N3C(C(=O)O)=C(CSc4nnnn4C)CS[C@H]23)c2ccc(O)cc2)C(=O)C1=O`: the “activity change, negative = inhibition” value is -21.8% (inactive).

As for `O=C(CCN1CCN2CCCC2C1)N1c2ccccc2Sc2ccc(Cl)cc21` (stereo not given), the Potency was 6.74 µM (active).

For the compound `Cc1ccc(S(=O)(=O)NC(=O)NC2CCCC2)cc1`, the “activity change, negative = inhibition” value is 2.63% (inactive).

Take `Nc1ccc(C(=O)NCC(=O)O)cc1`: the “activity change, negative = inhibition” value is -10.6% (inactive).

On to `CC1(C)OC[C@@H]2O[C@@]3(C(=O)O)OC(C)(C)O[C@H]3[C@@H]2O1`, for which the “activity change, negative = inhibition” value is 1.12% (inactive).

As to `O=C(O)c1ccc(S(=O)(=O)N(Cl)Cl)cc1`, the “activity change, negative = inhibition” value is -2.06% (inactive).

For the compound `CCCCNc1ccc(C(=O)OCCOCCOCCOCCOCCOCCOCCOCCOCCOC)cc1`, the “activity change, negative = inhibition” value is -18.9% (inactive).

In the case of `FC(F)(F)C(F)(F)C(F)(F)C(F)(F)C(F)(F)C(F)(F)C(F)(F)C(F)(F)Br`, the “activity change, negative = inhibition” value is -7.43% (inactive).

Take `C/C=C/c1ccc(O)c(OC)c1`: the “activity change, negative = inhibition” value was 9.88% (inactive).

In the case of `CCCCNC(=O)NS(=O)(=O)c1ccc(N)cc1`, the “activity change, negative = inhibition” value is 13.9% (inactive).

Turning to `C[N+]12CCC(CC1)C(OC(=O)C(O)(c1ccccc1)c1ccccc1)C2` (stereo not given), the Potency is 15.5 µM (active).

With `Cc1cc(C)cc(OCC2CNC(=O)O2)c1` (stereo not given), the “activity change, negative = inhibition” value is 3.34% (inactive).

As to `CN1CCN(CCC(=O)N2c3ccccc3Sc3ccc(C(F)(F)F)cc32)CC1`, the Potency was 0.0347 µM (active).

Consider `CCCc1ncc(C[n+]2ccccc2C)c(N)n1`, for which the “activity change, negative = inhibition” value is 10.7% (inactive).

`CC(=O)Oc1ccc(C)cc1`: the “activity change, negative = inhibition” value was -12.8% (inactive).

For `C[C@]12CCC(=O)C=C1C=C[C@@H]1[C@@H]2CC[C@@]2(C)[C@H]1CC[C@@]21CCC(=O)O1`, the “activity change, negative = inhibition” value was -21.9% (inactive).

As to `CCCCCCCCOc1ccc(C(=O)c2ccccc2)c(O)c1`, the “activity change, negative = inhibition” value is 9.14% (inactive).

Turning to `CCN(CC)CCOC(=O)C1(c2ccccc2)CCCC1`, the Potency is 2.19 µM (active).

Consider `CC(C)n1c(/C=C/[C@@H](O)C[C@@H](O)CC(=O)O)c(-c2ccc(F)cc2)c2ccccc21`, for which the “activity change, negative = inhibition” value is -9.48% (inactive).

For the compound `N[C@H](C(=O)O)[C@@H](O)c1ccc(O)c(O)c1`, the “activity change, negative = inhibition” value was 4.66% (inactive).

With `O=C(Nc1ncc([N+](=O)[O-])s1)c1cccs1`, the Potency was 13.8 µM (active).

`O=C(O)C1(C(=O)O)CCC1.[NH2-].[NH2-].[Pt+2]`: the Potency was 19.5 µM (active).

Take `NC1CCN(c2nc3c(cc2F)c(=O)c(C(=O)O)cn3-c2ccc(F)cc2F)C1` (stereo not given): the “activity change, negative = inhibition” value was 3.91% (inactive).

On to `COc1cc(NS(=O)(=O)c2ccc(N)cc2)ncn1`, for which the “activity change, negative = inhibition” value was 7.29% (inactive).

With `CC1CCc2c(N3CCC(O)CC3)c(F)cc3c(=O)c(C(=O)O)cn1c23` (stereo not given), the “activity change, negative = inhibition” value is 2.13% (inactive).

Turning to `CC(=O)N[C@@H](CCC(=O)O)C(=O)O`, the “activity change, negative = inhibition” value is 4.92% (inactive).

`CCN(CC)CCOC(=O)C(Cc1cccc2ccccc12)CC1CCCO1` (stereo not given): the Potency is 3.09 µM (active) and 3.38 µM (active).

Another experiment deals with Cytochrome P450 2C9 (Homo sapiens) (UniProt P11712). As to the kind of experiment: Cytochrome P450 family 2 subfamily C member 9 (CYP2C9) small molecule antagonists: luciferase biochemical (cell-free) qHTS assay (AID 1645842). To be noted: P450-Glo CYP2C9 enzyme assay, luciferin luminescence; series mostly up to 57.4 µM; activity change, negative = inhibition: at the top concentration. A digest of the protocol: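 P450-Glo CYP2C9 system: proluciferin substrate with enzyme in mix containing 0.4% BSA, 10 min at room temperature, then NADPH regeneration solution added and incubated 1 h at 37C. Detection reagent stopped reaction; luminescence read after 20 min as RLU.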
Sequence of Cytochrome P450 2C9 (Homo sapiens) (P11712 whole entry, looked up): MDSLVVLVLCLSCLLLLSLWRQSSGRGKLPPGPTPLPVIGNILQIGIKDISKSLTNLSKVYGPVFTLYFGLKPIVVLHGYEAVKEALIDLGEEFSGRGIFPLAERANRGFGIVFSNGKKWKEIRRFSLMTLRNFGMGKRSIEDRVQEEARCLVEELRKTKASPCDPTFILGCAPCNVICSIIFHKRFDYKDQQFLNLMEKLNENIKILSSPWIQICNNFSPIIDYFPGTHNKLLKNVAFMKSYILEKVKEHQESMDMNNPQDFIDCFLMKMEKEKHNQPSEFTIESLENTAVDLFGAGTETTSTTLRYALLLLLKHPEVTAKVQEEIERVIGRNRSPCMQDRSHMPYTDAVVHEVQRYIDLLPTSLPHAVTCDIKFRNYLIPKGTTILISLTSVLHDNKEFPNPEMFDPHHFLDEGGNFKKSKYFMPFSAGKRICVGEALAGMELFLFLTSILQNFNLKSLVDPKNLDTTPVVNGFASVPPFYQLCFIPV
(qHTS replaces the single test concentration by a dilution series.)
Consider `CN1CCN(C2=Nc3ccccc3Sc3ccc(Cl)cc32)CC1`, for which the “activity change, negative = inhibition” value was -27.1% (inactive).

On to `CN1CCN(C2=Nc3cc(F)ccc3Cc3ccccc32)CC1`, for which the “activity change, negative = inhibition” value was 8.83% (inactive).

With `CCN1CCN(C(=O)N[C@@H](C(=O)N[C@@H]2C(=O)N3C(C(=O)O)=C(CSc4nnnn4C)CS[C@H]23)c2ccc(O)cc2)C(=O)C1=O`, the “activity change, negative = inhibition” value is 0.597% (inactive).

For `O=C(CCN1CCN2CCCC2C1)N1c2ccccc2Sc2ccc(Cl)cc21` (stereo not given), the “activity change, negative = inhibition” value is 8.73% [at 23.9 µM] (inactive).

As for `Cc1ccc(S(=O)(=O)NC(=O)NC2CCCC2)cc1`, the “activity change, negative = inhibition” value was -12.2% (inactive).

Turning to `Nc1ccc(C(=O)NCC(=O)O)cc1`, the “activity change, negative = inhibition” value was 8.59% (inactive).

Consider `CC1(C)OC[C@@H]2O[C@@]3(C(=O)O)OC(C)(C)O[C@H]3[C@@H]2O1`, for which the “activity change, negative = inhibition” value was 15% (inactive).

In the case of `O=C(O)c1ccc(S(=O)(=O)N(Cl)Cl)cc1`, the “activity change, negative = inhibition” value was 1.59% (inactive).

For the compound `CCCCNc1ccc(C(=O)OCCOCCOCCOCCOCCOCCOCCOCCOCCOC)cc1`, the Potency is 6.92 µM (active).

For the compound `FC(F)(F)C(F)(F)C(F)(F)C(F)(F)C(F)(F)C(F)(F)C(F)(F)C(F)(F)Br`, the “activity change, negative = inhibition” value is 15.5% (inactive).

In the case of `C/C=C/c1ccc(O)c(OC)c1`, the Potency was 2.19 µM (active).

`CCCCNC(=O)NS(=O)(=O)c1ccc(N)cc1`: the “activity change, negative = inhibition” value was 0.24% (inactive).

Turning to `C[N+]12CCC(CC1)C(OC(=O)C(O)(c1ccccc1)c1ccccc1)C2` (stereo not given), the “activity change, negative = inhibition” value was 1.23% (inactive).

In the case of `Cc1cc(C)cc(OCC2CNC(=O)O2)c1` (stereo not given), the “activity change, negative = inhibition” value was 5.27% (inactive).

For the compound `CN1CCN(CCC(=O)N2c3ccccc3Sc3ccc(C(F)(F)F)cc32)CC1`, the “activity change, negative = inhibition” value was 13.8% (inactive).

On to `CCCc1ncc(C[n+]2ccccc2C)c(N)n1`, for which the “activity change, negative = inhibition” value was -3.3% (inactive).

For the compound `CC(=O)Oc1ccc(C)cc1`, the “activity change, negative = inhibition” value is 11.9% (inactive).

Take `CCCCCCCCOc1ccc(C(=O)c2ccccc2)c(O)c1`: the “activity change, negative = inhibition” value was -22.5% (inactive).

On to `CCN(CC)CCOC(=O)C1(c2ccccc2)CCCC1`, for which the “activity change, negative = inhibition” value is 7.82% (inactive).

For the compound `N[C@H](C(=O)O)[C@@H](O)c1ccc(O)c(O)c1`, the “activity change, negative = inhibition” value was 1.42% (inactive).

Regarding `O=C(Nc1ncc([N+](=O)[O-])s1)c1cccs1`, the Potency is 9.77 µM (active).

For the compound `NC1CCN(c2nc3c(cc2F)c(=O)c(C(=O)O)cn3-c2ccc(F)cc2F)C1` (stereo not given), the “activity change, negative = inhibition” value is 2.06% (inactive).

In the case of `COc1cc(NS(=O)(=O)c2ccc(N)cc2)ncn1`, the “activity change, negative = inhibition” value is 1.98% (inactive).

For `CC1CCc2c(N3CCC(O)CC3)c(F)cc3c(=O)c(C(=O)O)cn1c23` (stereo not given), the “activity change, negative = inhibition” value was -8.1% (inactive).

In the case of `CC(=O)N[C@@H](CCC(=O)O)C(=O)O`, the “activity change, negative = inhibition” value was 17.2% (inactive).

For the compound `CCN(CC)CCOC(=O)C(Cc1cccc2ccccc12)CC1CCCO1` (stereo not given), the Potency result is “inactive”.

For the origin of these results see PubChem BioAssay (NCATS).
